For 36 compounds, inhibition results are on record in PubChem BioAssay AID651610 (Broad Institute, 2012).

The campaign covered roughly 360,000 compounds. About 3,900 (1.1%) were called active. The sample as a whole holds a higher share of actives than the screen did. Values without a mark were called inactive.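 Rule for the calls: active = mean replicate inhibition score of at least 50 and every replicate individually at or above 50; inconclusive = only one of the two criteria met; inactive = mean below 50 and not all replicates reaching 50.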

One may read the inhibition as the drop in the measured response relative to a control, in per cent.

The assay in a line: blockers of JRFL envelope-mediated fusion – HeLa-JRFL effector, CEM21 target cells, luciferase, primary screen (AID 651610).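 Note: 0% = plate neutral controls and 100% = maraviroc near 300 nM.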 The settings on record: HeLa-JRFL Env/CEM21 cell fusion, active compounds read high; at 16.7 µM unless noted.
For `COc1cccc(S(=O)(=O)N(C)C[C@@H]2Oc3cc(C#CCN(C)C)ccc3S(=O)(=O)N([C@@H](C)CO)C[C@@H]2C)c1`, the inhibition was -11.4%. With `O=C(Nc1ccc(-c2ccccc2)cc1)[C@H]1[C@H](CO)[C@H]2Cn3c(cccc3=O)[C@H]2N1CC1CC1`, the inhibition was -13.3%. Regarding `C[C@@H]1CN([C@H](C)CO)C(=O)c2c(c3ccccc3n2C)-c2ccccc2CO[C@H]1CN(C)C(=O)[C@@H](Cc1ccccc1)N(C)C`, the inhibition is -56.3%. With `C[C@H]1CCCCO[C@H](CN(C)C(=O)NC2CCCCC2)[C@@H](C)CN([C@@H](C)CO)C(=O)c2cc(NC(=O)Nc3ccc4c(c3)OCO4)ccc2O1`, the inhibition was 62.7% (active). The same measure for `Cc1noc(C)c1NC(=O)N(C)C[C@H]1OCCCC[C@@H](C)Oc2ccc(NS(=O)(=O)c3ccc(Cl)cc3)cc2C(=O)N([C@@H](C)CO)C[C@H]1C`: -65.1%; for `C[C@@H]1CN([C@H](C)CO)C(=O)c2cc(C#CC3CCCCC3)cnc2O[C@@H]1CN(C)C(=O)NC1CCCC1`: 10.8%.

Consider `C[C@H]1CN([C@@H](C)CO)C(=O)c2cccc(NS(=O)(=O)c3ccc(F)cc3)c2O[C@@H]1CN(C)CC1CC1`, for which the inhibition was -1.23%.

`O=C(N[C@@H]1CC[C@H](CCn2cc(-c3ccccn3)nn2)O[C@@H]1CO)c1ccccc1`: the inhibition was 12.1%. For the compound `C[C@@H]1CN([C@@H](C)CO)C(=O)Cc2cc(NC(=O)Nc3ccc4c(c3)OCO4)ccc2O[C@@H]1CN(C)C(=O)Nc1ccc2c(c1)OCO2`, the inhibition was -15.9%. Regarding `CC(C)NC(=O)Nc1ccc2c(c1)CC(=O)N([C@@H](C)CO)C[C@@H](C)[C@@H](CN(C)S(=O)(=O)c1ccccc1)O2`, the inhibition is 4.16%. For the compound `CNC[C@H]1Oc2c(NC(=O)C3CC3)cccc2C(=O)N([C@@H](C)CO)C[C@@H]1C`, the inhibition is -1.43%. `C[C@@H]1CN([C@H](C)CO)C(=O)c2cc(NC(=O)Nc3ccc4c(c3)OCO4)ccc2O[C@H]1CN(C)C(=O)Nc1ccccc1`: the inhibition is 7.58%. On to `C[C@H](CO)N1C[C@H](C)[C@@H](CN(C)C(=O)CCC(F)(F)F)OCCCC[C@H](C)Oc2ccc(NC(=O)C3CCCCC3)cc2C1=O`, for which the inhibition is -45.1%. `Cc1cc(C)cc(N2C(=O)CSC2c2cccc([N+](=O)[O-])c2)c1` (configuration not stated): the inhibition is -6.42%. As to `C[C@H](O)C#Cc1cnc2c(c1)C(=O)N([C@@H](C)CO)C[C@H](C)[C@@H](CN(C)C(=O)c1ccncc1)O2`, the inhibition was -14.6%. The same measure for `C[C@@H]1CCCCO[C@@H](CN(C)C(=O)Nc2ccc(C(F)(F)F)cc2)[C@H](C)CN([C@H](C)CO)C(=O)c2cc(NC(=O)C3CCCCC3)ccc2O1`: 14.1%; for `CCCNC(=O)C[C@@H]1CC[C@H]2[C@H](COc3ccc(NC(=O)CCC)cc3C(=O)N2C)O1`: -1.97%; for `Cc1ccc(F)cc1S(=O)(=O)N[C@@H]1CCN(Cc2ccc(-c3ccccc3)cc2)C1`: -7.12%. Regarding `Cc1ccc(S(=O)(=O)Nc2cccc3c2O[C@H](CN(C)S(=O)(=O)c2cn(C)cn2)[C@H](C)CN([C@H](C)CO)C3=O)cc1`, the inhibition was -8.23%. In the case of `C[C@H](CO)N1C[C@H](C)[C@H](CN(C)C(=O)c2ccncc2)OCc2ccccc2-c2c(n(C)c3ccccc23)C1=O`, the inhibition was 59.8% (active).

`C[C@@H]1CN([C@H](C)CO)C(=O)c2cc(C3=CCCC3)cnc2O[C@@H]1CN(C)C(=O)Nc1ccc(F)cc1`: the inhibition is 4.49%. In the case of `COc1ccc(S(=O)(=O)Nc2cccc3c2O[C@H](CN(C)C(=O)NC(C)C)[C@H](C)CN([C@H](C)CO)C3=O)cc1`, the inhibition was -9%.

On to `CO[C@@H]1CC[C@@H]2CCOc3ccc(C#N)cc3C(=O)N(C)[C@H](C)C(=O)N(C)C[C@@H]1O2`, for which the inhibition is 14.7%. To `COc1ccccc1S(=O)(=O)Nc1ccc2c(c1)C(=O)N(C)C[C@@H](OC)[C@@H](C)CN[C@@H](C)CO2` belongs 61.2% (active); to `C[C@H]1CCCCO[C@@H](CN(C)Cc2ccc(C(=O)O)cc2)[C@@H](C)CN([C@@H](C)CO)C(=O)c2cc(NS(C)(=O)=O)ccc2O1`, 18.6%. On to `COc1ccc(NC(=O)Nc2ccc3c(c2)C(=O)N([C@@H](C)CO)C[C@@H](C)[C@@H](CN(C)Cc2ccncc2)OCCCC[C@@H](C)O3)cc1`, for which the inhibition is -12.5%.

With `COc1ccc(NC(=O)Nc2ccc3c(c2)C(=O)N([C@H](C)CO)C[C@H](C)[C@H](CN(C)Cc2ccncc2)OCCCC[C@H](C)O3)cc1`, the inhibition is 58.1% (active).

For the compound `Cc1noc(C)c1NC(=O)N[C@H]1CC[C@H](CC(=O)N2CCCCC2)O[C@@H]1CO`, the inhibition is 4.43%. As to `CO[C@H]1CN(C)C(=O)c2cc(NS(=O)(=O)c3ccccc3)ccc2OC[C@H](C)N(C)C[C@@H]1C`, the inhibition is 5.07%. Consider `C[C@@H]1CN([C@H](C)CO)C(=O)c2cc(-c3ccccc3F)cnc2O[C@H]1CN(C)C(=O)NC1CCCCC1`, for which the inhibition is -1.88%.

Regarding `C[C@@H]1CN([C@@H](C)CO)C(=O)c2cc(NC(=O)Nc3cccc4ccccc34)ccc2O[C@@H]1CN(C)C(=O)Nc1cccc2ccccc12`, the inhibition is 7.37%. As for `CO[C@@H]1CN(C)C(=O)c2cc(NC(C)=O)ccc2OC[C@@H](C)N(C(=O)NC2CCCCC2)C[C@H]1C`, the inhibition was 27.6%. To `COc1cccc(S(=O)(=O)N(C)C[C@@H]2Oc3ncc(-c4cccc(C(=O)N(C)C)c4)cc3C(=O)N([C@H](C)CO)C[C@H]2C)c1` belongs 3.38%.

For the compound `COc1ccc(NC(=O)Nc2ccc3c(c2)C(=O)N([C@@H](C)CO)C[C@H](C)[C@H](CN(C)Cc2ccc(C(F)(F)F)cc2)OCCCC[C@H](C)O3)cc1`, the inhibition is 55.7% (active).

As for `CO[C@@H]1CN(C)C(=O)c2cc(NC(=O)c3ccc(F)cc3)ccc2OC[C@H](C)NC[C@@H]1C`, the inhibition was -6.15%.

`COc1cccc(CNc2nc(NCc3ccccc3OC)nc3ccsc23)c1`: the inhibition is 72.3% [at 12.3 µM] (active).
